Data on 24 molecules can be found in PubChem BioAssay AID853 (Columbia University Molecular Screening Center, 2007).

The whole screen tested about 47,000 compounds, of which about 200 (0.43%) were called active. About 1% were inconclusive and are not listed.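 The calls were made as follows: active = inhibition of aggregate fluorescence above about 70%, also judged a hit by eye on the cell image (limit read from the data, passing the limit was not always enough); inconclusive = no rule stated for this call; inactive = not judged a hit on image review.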 Shown is part of a subset that was picked to be rich in actives.

The assay in a line: removal of polyQ htt aggregates in HeLa – imaging, HeLa Exon1htt(103Q)mCFP, confocal imaging, primary screen (AID 853).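 Also: cells exposed to compound for three days before fixation.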 The conditions noted are these: aggregate imaging, at 1.5 µM; fraction fluorescence in grains: measured here: aggregate grain fluorescence fraction, stronger effect = lower value; inhibition: stronger effect = higher value, zero = plate's median compound well.
Usually inhibition stands for the relative decrease from the control value, in per cent. `O=C(Nc1ncc2c(n1)-c1ccccc1OC2)c1ccc(Cl)cc1`: the fraction fluorescence in grains was determined as 34.8 and the inhibition was 7.6% (inactive).

Consider `CCCCCCC12CCC(C(=O)O)(CC1)CC2`, for which the fraction fluorescence in grains is 16.8 and the inhibition is 6% (inactive).

Turning to `CCOc1ccc2c(c1)C(c1ccc(C)cc1)=NNC(c1ccc(C)cc1)=N2`, the fraction fluorescence in grains was 11 and the inhibition was 38.1% (inactive).

`COc1cc(C2CC(=O)c3cnc(NC(C)=O)nc3C2)cc(OC)c1OC` (stereo not drawn): the fraction fluorescence in grains came to 28.1 and the inhibition is -57.9% (inactive).

Turning to `COC(=O)c1cccc(NC(=O)CSc2nc(C)cc(=O)[nH]2)c1`, the fraction fluorescence in grains was 13.9 and the inhibition is 27.8% (inactive).

Consider `O=C(CSc1nnc(-c2ccco2)n1-c1ccccc1)NCCc1ccccc1`, for which the fraction fluorescence in grains came to 28.7 and the inhibition was 21.9% (inactive).

Take `Cc1cccc2c(=O)n3c(nc12)CCCCC3`: the fraction fluorescence in grains was 18.2 and the inhibition was 11% (inactive).

Turning to `CCCC(=O)Nc1nc2ccc(NC(=O)c3cccnc3)cc2s1`, the fraction fluorescence in grains was 48.5 and the inhibition was -19% (inactive).

As to `Cc1cc(C)cc(NC(=O)c2cccc(NC(=O)C3C4CC5OC(=O)C3C5C4)c2)c1` (stereo not drawn), the fraction fluorescence in grains stood at 31 and the inhibition was -31.4% (inactive).

For `COc1cccc(OC)c1C(=O)Nc1ccc(N2CCCCC2)cc1`, the fraction fluorescence in grains was 19.3 and the inhibition is 18.4% (inactive).

On to `CCOc1ccc(C(=O)Nc2cc(OC)ccc2OC)cc1`, for which the fraction fluorescence in grains was found to be 47.6 and the inhibition was -28.5% (inactive).

`CCC(C)(C)n1nnnc1CN1CCN(c2nc3ccc(C)cc3cc2C#N)CC1`: the fraction fluorescence in grains amounted to 29 and the inhibition was 23.1% (inactive).

With `CC(C)C[C@H](NC(=O)NCCc1ccc(Cl)cc1)C(=O)O`, the fraction fluorescence in grains came to 16.2 and the inhibition was 12.2% (inactive).

Turning to `C=CCC(NCc1ccco1)c1ccc(OC)cc1` (stereo not drawn), the fraction fluorescence in grains is 62.5 and the inhibition is -55.5% (inactive).

In the case of `Cc1cc(Oc2ccccc2)nc(N2CCOCC2)n1`, the fraction fluorescence in grains was 29.1 and the inhibition was 5.3% (inactive).

Regarding `COc1ccc(-n2c(C)csc2=S)cc1`, the fraction fluorescence in grains turned out to be 15.4 and the inhibition was 22.6% (inactive).

For `CCCCCCNC(=O)CSc1nccn1Cc1ccccc1`, the fraction fluorescence in grains worked out at 18.3 and the inhibition is 7.5% (inactive).

In the case of `Cc1c(CN2CCC(C)CC2)c(=O)n(-c2ccccc2)n1C`, the fraction fluorescence in grains worked out at 56.1 and the inhibition was -32.3% (inactive).

Regarding `CCC(c1nnnn1Cc1ccco1)N(CCc1ccccc1)Cc1cc2cccc(C)c2[nH]c1=O` (stereo not drawn), the fraction fluorescence in grains was 4.66 and the inhibition was 75.8% (active).

On to `Cc1cc2cc3c(cc2nc1SCC(=O)Nc1c(C)cccc1C)CCC3`, for which the fraction fluorescence in grains is 26.1 and the inhibition was 30.7% (inactive).

For `O=C(O)c1ccc(F)c(S(=O)(=O)Nc2ccccc2)c1`, the fraction fluorescence in grains is 49.7 and the inhibition is -13.1% (inactive).

As for `CCn1c(CNC(=O)c2ccccc2)nnc1SCC(=O)N1CCN(c2ccccc2)CC1`, the fraction fluorescence in grains amounted to 10.5 and the inhibition is 45.3% (inactive).

For `CCN(CC)S(=O)(=O)c1ccc2c3c(cccc13)C(=O)S2`, the fraction fluorescence in grains worked out at 38.9 and the inhibition is -8.8% (inactive).

Regarding `COc1ccccc1-c1nnc(SCC(=O)Nc2cc(C)on2)o1`, the fraction fluorescence in grains came out at 16.4 and the inhibition was 15.8% (inactive).
